Only a selection was taken, and hits are over-represented in it overall.
Anthrax LF prot – inhibitors of Bacillus anthracis lethal factor protease; P15917; multiplex microsphere protease cleavage assay, LF; inhibition, % at 10 µM; 360,000 tested, 0.12% active; further: plate controls were buffer without enzyme for full effect and enzyme alone for no effect
TcdB GH inh – TcdB glycohydrolase inhibition; P18177; AID 652162; 350,000 tested, 0.24% active; inhibition, % at 9.99 µM; TcdB glycohydrolase enzymatic assay, plate reader; in the data active means inhibition above about 10%
Bead autofluor – counter-screen for toxin protease inhibitors: compound fluorescence; compound autofluorescence counterscreen, microsphere flow cytometry; stronger effect = higher value; fluorescence intensity (test concentration not listed); 360,000 tested, 3.1% active; AID 624483; in the data active means fluorescence intensity above about 16000; inconclusive means no clear call, values can overlap the other calls
BoNT A protease – inhibitors of Botulinum neurotoxin A light chain protease; multiplex microsphere protease substrate cleavage, flow cytometry; inhibition, % at 10 µM; 360,000 tested, 0.17% active; AID 588499; further: plate controls were buffer without enzyme for full effect and enzyme alone for no effect
BoNT-F LC inh – inhibitors of Botulinum neurotoxin F light chain protease; Multiplex microsphere protease cleavage assay, flow cytometry; inhibition, % at 10 µM; 360,000 tested, 0.22% active; AID 588497; in the data active means inhibition above about 35%, passing the limit was not always enough; inconclusive means no clear call, values can overlap the other calls; further: plate controls were buffer without enzyme for full effect and enzyme alone for no effect
Starred values were filed as active, the others as inactive; ? = inconclusive; · = not tested or not shown. Unless noted, no stated cut-off is given here; in the data, active means inhibition above about 30%; inconclusive means no clear call, values can overlap the other calls; inactive means below that.

SMILES | Anthrax LF prot | TcdB GH inh | Bead autofluor | BoNT A protease | BoNT-F LC inh
O=C(CSc1ncccn1)Nc1ccccc1 | 2.8 | · | 20507* | ? | 2.0
Cc1cc2nc(-c3cccc(Cl)c3)c(Cc3ccccc3)n2c(C)c1Br | -1.1 | · | 6508 | 1.0 | -6.5
CO[C@@H]1CN(C)C(=O)c2cc(NS(=O)(=O)c3cccc(F)c3)ccc2OC[C@@H](C)N(Cc2cc(F)ccc2F)C[C@H]1C | · | -2.9 | · | · | ·
COC(=O)c1ccccc1NC(=O)COC(=O)c1ccco1 | 1.9 | · | 9984 | 0.1 | -14.4
C=CCN1C(=O)[C@@]2(O[C@@H](CCn3cc([C@H](O)c4ccccc4)nn3)[C@H]([Si](C)(C)c3ccc(OC)cc3)[C@H]2C)c2cc(N3C(=O)c4cccc5cccc3c45)ccc21 | · | -0.2 | · | · | ·
COCC(=O)N1[C@@H](CO)[C@H](c2ccccc2)[C@@H]1CNC(=O)c1ccccn1 | · | -0.2 | · | · | ·
O=C(O)CSc1nc2c(c(=O)[nH]1)CCCC2 | -1.5 | · | 24867* | -7.7 | -8.6
O=C(CN1C(=O)c2cccc3cccc1c23)NCc1ccc2c(c1)OCO2 | -0.7 | · | 23642* | ? | -1.9
O=S(=O)(N/N=C1\CC(c2ccccc2)Oc2ccccc21)c1ccccc1 (stereo unspecified) | 0.3 | · | 3731 | -1.0 | -8.1
CCOC(=O)N1CCC(n2c(SCC(=O)NCc3ccco3)nc3ccsc3c2=O)CC1 | -3.1 | · | 23599* | -0.9 | -0.8
C[C@@H]1CN([C@H](C)CO)C(=O)Cc2cc(NC(=O)Cc3ccccc3)ccc2O[C@H]1CN(C)C(=O)Nc1cccc2ccccc12 | · | -0.3 | · | · | ·
CCC(=O)N1[C@@H]2CN(C(=O)c3ccccc3F)c3ccccc3[C@@H]2[C@@H]1CO | · | 0.3 | · | · | ·
CCCCN1C(=O)c2ccccc2C1C(=O)NC1CCCC1 (stereo unspecified) | -1.4 | · | 22700* | 2.4 | 2.1
Cn1ccc2c(-c3cccc(C=O)c3)cc3c(c21)C1CCC3C1 (stereo unspecified) | -7.0 | 2.4 | 4170 | 1.2 | 0.8
O=C(CN1C(=O)COc2ccccc21)N1CCCC1 | 0.5 | -0.6 | 3415 | -0.4 | 0.5
CC(=O)[C@@H]1[C@@H](C(=O)c2ccccc2)[C@]2(C(=O)Nc3ccccc32)[C@H]2C=Cc3cc(F)ccc3N12 | 2.2 | · | 3170 | 4.4 | -9.1
COc1ccc(N=C2SC(CC(=O)Nc3ccc(OC)cc3OC)C(=O)N2C)cc1 (stereo unspecified) | -2.5 | · | 20859* | 3.2 | 4.7
Cc1nn(Cc2ccc(Cl)cc2)c(C)c1NC(=O)/C=C/c1cnn(C)c1 | 0.4 | · | 2490 | -0.3 | -4.4
CC(=O)OCCCN1C(=O)c2ccc(Br)cc2C1=O | -9.5 | · | 22144* | ? | 1.1
O=C(C[C@@H]1CC[C@H](NC(=O)Nc2ccc(C(F)(F)F)cc2)[C@@H](CO)O1)NCCN1CCCC1 | · | 0.9 | · | · | ·
Cc1ccccc1OCc1nnc(SCC(=O)NCc2ccccc2)n1C | 3.0 | · | 3884 | 0.0 | 1.1
COc1ccc(OCC(=O)Nc2ccc3oc(-c4ccncc4)nc3c2)cc1 | -1.0 | -0.1 | 2660 | 0.4 | -2.9
COCCNc1cc(C)nc2c3c(C)cc(C)nc3nn12 | -1.1 | · | 23058* | -0.8 | -0.4
Cc1ccc(SCc2cc(=O)[nH]c(/N=C(\N)Nc3ccc(C)c(C)c3)n2)cc1 | -1.1 | -0.8 | 25207* | -3.3 | -8.3
CCN(CC)S(=O)(=O)c1cccc(C(=O)Nc2ccc(C#N)cc2)c1 | 0.3 | · | 16843* | -1.4 | -4.1
SMILES | Anthrax LF prot | TcdB GH inh | Bead autofluor | BoNT A protease | BoNT-F LC inh
CCN(CC)c1ccc(/C=c2\sc3nnc(-c4ccccc4Cl)n3c2=O)cc1 | 80.5* | · | 9724 | 176.5* | 125.0*
COc1cccc(NS(=O)(=O)c2c(C)cc(C)cc2C)c1 | -0.8 | · | 20856* | -0.8 | -1.7
CCOc1ccc(S(=O)(=O)NCc2ccccc2Cl)cc1C(N)=O | -4.2 | 19.6* | 4550 | -0.4 | -3.5
CC(=O)N=c1c(C#N)cc2c(=O)n3ccccc3nc2n1CCCOC(C)C | · | -1.1 | · | · | ·
CCCCCCC(C)OC(=O)c1ccccc1C(=O)O (stereo unspecified) | 12.3 | 0.4 | 3516 | 0.7 | 34.7*
CC1CCN(CC(=O)NCc2ccco2)CC1 | -3.3 | 1.9 | 4192 | 0.1 | -8.8
O=C(c1c(F)cccc1F)N1CCCC(c2nc(-c3cccs3)no2)C1 (stereo unspecified) | -19.7 | 0.8 | 3680 | -2.8 | -23.1
CCCC(=O)Nc1ccc2oc(-c3ccncc3)nc2c1 | -1.6 | · | 16375* | -0.1 | -1.0
O=C(Cn1c(C(F)(F)F)nc2ccccc21)c1ccc(Cl)cc1 | 3.0 | · | 18546* | 3.0 | 2.4
CCN1C(=O)c2ccc(C(=O)O)cc2C1=O | -8.2 | · | 3688 | -0.6 | -28.8
CC1(C)Cc2c(sc3nc[nH]c(=O)c23)CO1 | -2.1 | 0.5 | 2432 | 0.4 | -1.5
CO[C@@H]1CN(C)C(=O)c2ccc(NS(=O)(=O)c3ccccc3F)cc2OC[C@@H](C)N(S(C)(=O)=O)C[C@H]1C | · | -0.6 | · | · | ·
O=C(NCc1ccncc1)c1ccc(Br)cc1 | -1.1 | · | 22240* | 1.3 | 0.9
COc1ccc(-c2cnc3c(c2)C(=O)N([C@H](C)CO)C[C@@H](C)[C@@H](CN(C)Cc2ccc(C(=O)O)cc2)O3)cc1 | · | -1.2 | · | · | ·
O=C(N/N=C/c1ccco1)c1ccncc1 | 0.4 | · | 24013* | -1.8 | -1.3
O=C(NC1(C(F)(F)F)NC(=O)N(Cc2cccnc2)C1=O)c1ccccc1 (stereo unspecified) | -2.2 | · | 20881* | -4.2 | -6.5
CCC(=O)N1C[C@@H](C)[C@H](OC)CN(C)C(=O)c2cc(NC(=O)C3CC3)ccc2OC[C@@H]1C | · | 0.7 | · | · | ·
Cc1cc(C)n(-c2nc3ccccc3c(=O)n2OCC(N)=O)n1 | -1.2 | · | 21858* | -0.1 | -0.8
Cc1ccc(NC(=O)C2C(C(=O)O)C3C=CC2C32CC2)cc1 (stereo unspecified) | -9.0 | · | 19275* | 0.3 | 0.7
CCc1nnc(NC(=O)c2ccc(C)o2)s1 | 1.3 | 1.5 | 5485 | 0.1 | 4.1
COc1ccc(C(C(=O)NC2CCCC2)N(C(=O)c2snc(-c3ccc(F)cc3)c2N)c2cccc(F)c2)cc1 (stereo unspecified) | -2.0 | · | 23994* | -1.5 | -0.9
O=C(NCc1ccccc1)c1ccc(Br)cc1[N+](=O)[O-] | · | 0.4 | · | · | ·
COc1ccc(CONS(=O)(=O)c2ccc(NC(C)=O)cc2)cc1Cl | -6.1 | 0.9 | 20406* | 1.0 | -1.2
CCC(=NCCN1CCOCC1)c1c(O)n(-c2ccccc2C)c(=O)[nH]c1=O | -0.1 | · | 3619 | 0.4 | 3.7
O=C(COc1ccccc1F)NC1CCN(Cc2ccccc2)CC1 | -2.7 | · | 20185* | -2.1 | -3.7
Cc1c(NC(=O)c2cc(=O)[nH]c3ccccc23)c(=O)n(-c2ccccc2)n1C | -0.4 | · | 17099* | -2.7 | -5.3
O=C(CCN1CCCCC1)N[C@H]1CC[C@@H](CC(=O)N2CCC(Cc3ccccc3)CC2)O[C@H]1CO | · | -0.8 | · | · | ·
C[C@@H]1CN([C@@H](C)CO)S(=O)(=O)c2ccc(C#CC3CC3)cc2O[C@@H]1CN(C)C | · | -1.0 | · | · | ·
C=CCn1c(SCC(=O)Nc2cccc3ccccc23)nnc1-c1cnccn1 | -3.0 | · | 16132* | 1.5 | 4.6

Screens as filed in PubChem BioAssay.
